Screens (PubChem)
Anthrax LF inh2 = anthrax lethal factor protease inhibition | AID 588501 | multiplex microsphere protease cleavage assay, LF | actives 0.12% (n = 360,000) | inhibition, % at 10 µM; note: plate controls were buffer without enzyme for full effect and enzyme alone for no effect
MazF activator = MazEF (E. coli) toxin RNase activation; P0AE70; FAM/BHQ RNA-DNA oligo cleavage fluorescence, 5 h; activation, % at 20 µM; actives 0.32% (n = 350,000); AID 504720; in the data active = activation above about 50%
Target sequence (P0AE70 whole entry, looked up): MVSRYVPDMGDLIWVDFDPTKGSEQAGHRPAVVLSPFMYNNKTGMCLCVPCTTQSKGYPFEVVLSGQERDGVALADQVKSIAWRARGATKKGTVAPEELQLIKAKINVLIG
BoNT-A LC inh2 = BoNT A light chain protease inhibition; multiplex microsphere protease substrate cleavage, flow cytometry; inhibition, % at 10 µM; actives 0.17% (n = 360,000); AID 588499; note: plate controls were buffer without enzyme for full effect and enzyme alone for no effect
VHR inh abs = DUSP3 (human) phosphatase inhibition | P51452 | recombinant VHR phosphatase, pNPP absorbance | inhibition, % at 13.3 µM | actives 0.52% (n = 290,000) | AID 1654; in the data active = inhibition above about 50%
Target sequence (P51452 whole entry, looked up): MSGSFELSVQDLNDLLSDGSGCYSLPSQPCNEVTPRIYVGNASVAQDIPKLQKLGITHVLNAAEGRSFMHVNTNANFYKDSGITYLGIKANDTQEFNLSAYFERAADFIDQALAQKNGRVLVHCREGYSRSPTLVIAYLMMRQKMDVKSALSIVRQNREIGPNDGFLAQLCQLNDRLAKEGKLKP
BoNT-F LC inh = inhibitors of Botulinum neurotoxin F light chain protease. Multiplex microsphere protease cleavage assay, flow cytometry. inhibition, % at 10 µM. actives 0.22% (n = 360,000); in the data active = inhibition above about 35%, passing the limit was not always enough; inconclusive = no clear call, values can overlap the other calls; note: plate controls were buffer without enzyme for full effect and enzyme alone for no effect
Autofluor counter = compound fluorescence in toxin protease inhibitor counterscreen; compound autofluorescence counterscreen, microsphere flow cytometry; hits give high values; fluorescence intensity (concentration not given with the values); actives 3.1% (n = 360,000); in the data active = fluorescence intensity above about 16000; inconclusive = no clear call, values can overlap the other calls
Starred values were filed as active, the others as inactive; ? = inconclusive; nt = no result given. Only some compounds are listed: those with a hit (about 4% of all), similar ones and a draw of the others. Cut-off read from the data, not from the text of the source, unless noted: active = inhibition above about 30%; inconclusive = no clear call, values can overlap the other calls; inactive = below that.

SMILES | Anthrax LF inh2 | MazF activator | BoNT-A LC inh2 | VHR inh abs | BoNT-F LC inh | Autofluor counter
O=C(Nc1ccccc1C(F)(F)F)N1CCN(C(c2ccccc2)c2ccccc2)CC1 | 0 | -1 | ? | 7 | -9 | 22149*
O=C1CC(c2ccccc2)CC(O)=C1C=NC1CCCCC1 (stereo not given) | 0 | -19 | -3 | -16 | -2 | 23531*
CC(=O)Nc1ccc(C2(c3ccc(NC(C)=O)cc3)C(=O)Nc3ccccc32)cc1 | 0 | -1 | 0 | -2 | -3 | 4226
C=CCn1c(CNC(=O)c2cccs2)nnc1SCC(=O)c1ccc(Br)cc1 | 0 | 71* | -1 | 5 | -1 | 23917*
CN(Cc1ccccc1)C(=O)COC(=O)C1=NNC(=O)CC1 | 0 | -6 | 0 | -8 | -5 | 2190
Cc1c(C(=O)NNC(=O)c2cccnc2)cccc1[N+](=O)[O-] | -2 | 6 | 0 | nt | 8 | 6289
CCC(C(=O)NC1CCCC1)N(C(=O)Cn1nnc(-c2ccc(C)o2)n1)c1ccc(F)cc1 (stereo not given) | 5 | -3 | -1 | 53* | -15 | 3533
Cc1cc2cc(CNC(=S)Nc3ccc(OC(F)(F)F)cc3)ccc2n1C | -82 | 19 | 60* | -7 | -106 | 1752
O=C(CN1CCCCC1)N1c2ccccc2CCc2ccccc21 | 3 | -7 | -1 | 8 | 4 | 3047
O=C(Nc1ccc2c(c1)OCCO2)c1ccc(Br)c(S(=O)(=O)N2CCOCC2)c1 | -6 | 1 | 0 | 8 | -6 | 2496
CCC(C(=O)Nc1ccncc1)c1ccccc1 (stereo not given) | 0 | 0 | 0 | -11 | 5 | 2726
O=C(O)CSc1nnc(-c2ccc3c(c2)OCO3)o1 | 1 | 0 | 1 | 10 | -2 | 16221*
CCOC(=O)c1nn(-c2ccc(C)cc2)c(=O)cc1OCC(=O)Nc1cccc(C)c1 | 0 | -6 | 10 | nt | 43* | 4308
Cc1ccc(C)c(Oc2cc(F)nc(N)n2)c1 | 5 | 7 | -1 | -5 | 24 | 12396
Cc1cc(NS(=O)(=O)c2ccc(NC(=O)COc3ccccc3Cl)cc2)no1 | -4 | -5 | -4 | -16 | -9 | 24447*
O=S(=O)(Cc1ccccc1)Nn1cnnc1 | 0 | 6 | 0 | 17 | -1 | 22495*
Cc1nc(SCc2ccccc2F)c2oc3ccccc3c2n1 | 5 | 3 | -1 | 8 | ? | 4049
CC(C)OC(=O)c1cc(C(=O)c2cc(F)ccc2O)coc1=N | -2 | 1 | 0 | 29 | -1 | 16808*
C=CCOc1ccc(/C(CC)=N/O)c(OC)c1 | -2 | 1 | ? | -8 | 1 | 23301*
O=c1nc2s/c(=C\c3ccco3)c(=O)n2nc1Cc1ccc(F)cc1 | -2 | 2 | -2 | 14 | -4 | 25032*
COc1ccc(CCC(=O)NC(C)c2ccccc2)cc1OC (stereo not given) | -2 | 4 | 1 | 57* | -3 | 3642
CCc1nc2c(OCC(=O)c3ccc(Cl)cc3Cl)cccn2c1N(C=O)Cc1ccc(OC)cc1 | 4 | nt | 0 | nt | -14 | 3619
CCCN1CCN(C(=O)c2ccc(Sc3ccc(C)cc3)c(NC(C)=O)c2)CC1 | 0 | -7 | -4 | 10 | -6 | 24723*
O=C(Nc1cccnc1)Nc1ccc(F)c(Cl)c1 | -1 | 5 | ? | -15 | 0 | 23140*
CC(C)(C)NC(=O)C(Cc1ccccc1)NS(=O)(=O)c1ccc2c(c1)CCC(=O)N2 (stereo not given) | -3 | -1 | 1 | 14 | -5 | 11306
SMILES | Anthrax LF inh2 | MazF activator | BoNT-A LC inh2 | VHR inh abs | BoNT-F LC inh | Autofluor counter
COc1cccc(-c2nc(CS(=O)(=O)CC(=O)NCCCc3ccccc3)c(C)o2)c1 | -2 | -1 | 0 | 2 | 2 | 6143
Cc1ccc2nc3c(nc2c1)-c1ccccc1C3=O | 1 | 17 | 0 | 14 | 0 | 23481*
O=C(Nc1ccc2nc(-c3ccco3)c(-c3ccco3)nc2c1)N1CCCCCC1 | nt | -2 | nt | 17 | nt | nt
COC(=O)/C=C(\C)NC(=O)c1cccs1 | -6 | 1 | -5 | -10 | -11 | 18031*
COc1cccc(-c2nc(-c3ccc(NC(=O)Cc4ccccc4OC)cc3)no2)c1 | 0 | -33 | 0 | 9 | -4 | 2236
COc1ccc(Cc2nnc(SCC(=O)NC(C)c3ccccc3)o2)cc1 (stereo not given) | 1 | -1 | 2 | 8 | 1 | 22651*
O=S(=O)(Nc1ccc2c(c1)oc1ccccc12)N1CCCC1 | 3 | 5 | -1 | 10 | -8 | 4295
O=C(CC(Cc1ccccc1)C(=O)O)Nc1ccc(F)cc1 (stereo not given) | 2 | -18 | -4 | 15 | ? | 3612
O=C(c1cc2cc([N+](=O)[O-])ccc2oc1=O)N1CCN(c2ncccn2)CC1 | -2 | -5 | 6 | 22 | 38* | 7793
